Assay results from PubChem BioAssay AID1466 (National Center for Advancing Translational Sciences (NCATS), 2008).
Hit rate of the full screen: of about 200,000 compounds, about 10 (0.005%) were called active. Roughly 8% stayed inconclusive and do not appear here. Calls follow the shape of the dose curve; as a rule, active = well fitted inhibition curve with a large enough effect; inconclusive = small, poorly fitted or top-dose-only effect, or effect the other way, or another doubt; inactive = no such curve, though single readings can be large or run the other way. A selection follows.

Each molecule was assayed against Lysosomal alpha-glucosidase (Homo sapiens) (UniProt P10253) (assay: qHTS Assay for Inhibitors of Human alpha-Glucosidase as a Potential Chaperone Treatment of Pompe Disease). Conditions: purified human GAA, 4-MU-alpha-glucoside fluorescence; series mostly up to 76.9 µM; activity change, negative = inhibition: at the top concentration.
Text: NIH Chemical Genomics Center [NCGC] NIH Molecular Libraries Probe Production centers Network [MLPCN] MLPCN Grant: 1R03MH084841-01 Assay Submitter (PI): Wei Zheng NCGC Assay Overview: Alpha-glucosidase is responsible for hydrolysis of terminal, non-reducing 1,4-linked alpha-D-glucose residues with release of alpha-D-glucose. It is a lysosomal hydrolase that is required for the degradation of a small percentage (1-3%) of cellular glycogen in human. Deficiency of this enzyme results in glycogen-storage disease type II (GSDII), also referred to as Pompe disease, an autosomal recessive disorder. Structurally normal glycogen is accumulated in lysosomes and cytoplasm in affected patients, primarily in muscle tissues. Excessive glycogen storage within lysosomes may interrupt normal functioning of other organelles and leads to cellular injury. In turn, this leads to enlargement and dysfunction of the entire organ involved (eg, cardiomyopathy and muscle weakness). It has reported that the improper folding and trafficking of alpha-glucosidase resulting from the genetic mutations may account for a significant number of Pompe patients. […] We optimized this alpha-glucosidase assay in 1536-well plate format for identifying the novel small molecule inhibitors with the structures other than the sugar analogs in order to develop the new pharmacological chaperones.
NCGC Assay Protocol Summary: This is a fluorogenic enzyme assay with 4-methylumbelliferyl-alpha-D-[…] as the substrate and human alpha-glucosidase as the enzyme preparation. Upon the hydrolysis of this fluorogenic substrate, the resulting product, 1. 4-methyllumbelliferone, can be excited at 365 nm and emits at 440 nm which can be detected by a standard fluorescence plate reader. Data were normalized to the controls for basal activity (without enzyme) and 100% activity (with enzyme). In the AC50 values were determined from concentration-response data modeled with the standard Hill equation. Assay buffer: 50 mM citric acid (titrated with potassium phosphate to pH 5.0), 0.005% Tween-20, pH 5.0. (pH 5.0 is an optimal condition for this enzyme assay) 1536-well assay protocol for the human alpha-glucosidase: (1) Add 2 ul/well of enzyme (4 nM final) (2) Add 23 nL compounds in DMSO solution. The final titration was 0.7 nM to 77 uM. (3) Add 1 ul of substrate (400 uM final) (4) Incubate at room temperature for 20 min. (5) Add 2 ul stop solution (1M NaOH and 1M Glycine mixture, pH 10) (6) Detect the assay plate in a ViewLux plate reader (PerkinElmer) with Ex=365 nm and Em=440nm. Keywords: Alpha-glucosidase, Pompe Disease, pharmacological chaperone, chaperone therapy, high throughput screening, alpha-glucosidase inhibitor, MLSMR, MLSCN, NIH Roadmap, qHTS and NCGC
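Also: plate controls were uninhibited enzyme wells for no effect and no-enzyme background for full effect.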

Activity change, negative = inhibition, inactive:
COc1ccc(OC)c(NC(=O)CN(Cc2ccc(Cl)cc2)S(C)(=O)=O)c1 -6.41%
O=C(N/N=C/c1ccccn1)c1cccnc1 -6.66% [at 15.4 µM]
CCOC(=O)c1cnc2c(c(C)nn2CC)c1Cl 2.22%
CCc1nc(C)cn1S(=O)(=O)c1cc([N+](=O)[O-])ccc1Cl 3.68%
O=[N+]([O-])c1ccc(F)cc1Oc1nc(-c2cccnc2)nc2ccccc12 1.6%
COc1ccc(/C=C/C2=CC(C)(C)NC(=S)N2)c(OC)c1 -10.3%
COc1ccccc1C1CCN(C(=S)Nc2ccc(Br)cc2)CC1 -8.72% [at 15.4 µM]
Cc1ccc(-c2nn(-c3cccc(F)c3)cc2CNCCc2ccncc2)o1 -3.04%
Brc1ccc2nc(N3CCCC3)sc2c1 -7.16%
COc1ccc(Cl)cc1N(CC(=O)N1CCCCC1)S(C)(=O)=O -2.73%
Cn1nc(C(F)(F)F)cc1-c1ccc(/C=C(\C#N)C(=O)c2cccc(C(F)(F)F)c2)s1 -13.5%
COc1ccc(C(=O)Nc2ccc(NC(=O)C(C)C)nc2)cc1 10.4%
CC1Cc2ccccc2N1C(=O)CSc1nnc(C2CC2)n1C (configuration not stated) -3.65%
Cc1nnsc1C(=O)NCc1c(F)cccc1Cl -5.04%
Cc1cc(Cl)ccc1NNC(=O)c1snnc1C -0.766%
COc1cc(C)c(S(=O)(=O)N2CCOCC2)c(C)c1C 5.9%
COc1ccccc1/C=C/C=N/NC(=O)CN1CCN(Cc2ccccc2)CC1 -13.8%
Cc1ccc(NC(=O)CSc2nnc(CNC(=O)c3ccccc3F)o2)cc1 6.34%
COc1cccc(NCCC(=O)c2cccc([N+](=O)[O-])c2)c1 3.03%
CC(C)N(Cc1ccccc1)C(=O)COC(=O)c1cnccn1 2.14%
O=C1Nc2ccc([N+](=O)[O-])cc2C1=Nc1cccc(CO)c1 7.58%
COc1cc(/C=C2/C(=O)ON=C2C)ccc1OCc1cccc(F)c1 3.02%
CCCCS(=O)c1snnc1C (configuration not stated) 7.98%
COc1ccc(-c2nc(N)sc2C2(O)C(=O)Nc3c(Br)cc(F)cc32)cc1OC (configuration not stated) -1.75%
COc1ccccc1NC(=O)c1cc(Cl)nc2ccccc12 -0.703% [at 15.4 µM]
Cc1c(C(=O)Nc2ccccc2)sc2nc3n(c(=O)c12)CCCCC3 -0.732%
Cc1noc(C)c1COc1ccc2ccc(=O)oc2c1 2.21%
O=C(CO/N=C/c1ccc(OC(F)F)cc1)NCc1ccc(F)cc1 -1.64%
COCc1cc(=O)[nH]c(-c2ccc(C(F)(F)F)cc2)n1 -0.699%
CC1CC(C)CN(C(=O)CSc2ccsc2[N+](=O)[O-])C1 (configuration not stated) -9.98%
O=C(c1ccc(=O)oc1)N1CCC(C(O)(c2ccccc2)c2ccccc2)CC1 2.64%
O=C(/C=C/c1ccccc1[N+](=O)[O-])OC1CCCCC1=O (configuration not stated) 0.967%
CCOc1ccc(C(CC(=O)O)n2cnnn2)cc1OC (configuration not stated) 4.13%
Cc1cc(=O)[nH]c(S)c1C#N 1.79% [at 15.4 µM]
Cc1c(Cl)cccc1NC(=S)N(Cc1ccccc1)Cc1cccnc1 1.69%
C=C(C)CNC(=S)Nc1ccc(S(=O)(=O)Nc2cnc3ccccc3n2)cc1 -14.1%
N/C(=N\OC(=O)Cc1ccc([N+](=O)[O-])cc1)c1ccccn1 -2.82%
COc1cccc(OC)c1CN(C)C(=O)c1cnccc1C(F)(F)F -1.85% [at 15.4 µM]
CCS(=O)(=O)C1=NSC2=NC(=O)/C(=C\c3cc(C)n(-c4cccc(OC)c4)c3C)C(=N)N21 -5.46%
CC1CC(=O)Nc2ccccc2N1S(=O)(=O)c1cccs1 (configuration not stated) -6.42%
Cc1nc(N2CCCCC2)sc1C=O -3.97%
Cc1cc(C)nc(NC(=O)/C=C/c2ccc(Cl)cc2)n1 -23.8%
COc1ccc(N2C(=O)C3C(C2=O)C(C(=O)c2ccccc2)N2CCCC32)cc1 (configuration not stated) -6.45% [at 15.4 µM]
Cc1ccc(OC(=O)c2c(C)nn(-c3ccccc3)c2C)cc1 3.81%
NS(=O)(=O)c1ccc(NC(=O)COC(=O)CCc2c[nH]c3ccccc23)cc1 3.96%
COc1ccc(CN(Cc2ccc(OC)cc2)C(=O)c2cccs2)cc1 0.0908%
CCC(=O)N(Cc1cc2ccccc2[nH]c1=O)c1ccc(OC)cc1 -0.638%
O=C(Nc1cccnc1)c1cccc(S(=O)(=O)N2CCCC2)c1 5.11%
CCOC(=O)NNc1cc(C(F)(F)F)ccn1 -7.1% [at 15.4 µM]
CN(C)c1ccc(/C=C/C(=O)c2ccc(O)cc2)cc1[N+](=O)[O-] -8.53%
COC(=O)c1noc(C)c1-c1ccnn1C(=O)c1ccc(Cl)cc1 -10.5%
CN(CCC1CCOCC1)Cc1cn[nH]c1-c1ccc(-c2ccccc2)cc1 -10.9%
CCOC(=O)C1CCN(c2ncnc3c2c(-c2ccccc2)cn3-c2ccc(C)cc2)CC1 1.29%
CCOC(=O)c1sc(NC(=O)CSc2nc(O)c(Cc3ccccc3)c(=O)[nH]2)nc1C -4.75%
Cc1cc(=O)oc2c(C(=O)c3ccccc3)c(OCC(N)=O)ccc12 7.98%
Cc1cc(C)cc(OCC(=O)O/N=C(\N)Cc2ccc([N+](=O)[O-])cc2)c1 -14.2%
COC(=O)c1cc(NC(=O)c2ccco2)ccc1N1CCOCC1 5.5%
CCc1ccc(NC(=O)N2CCN(c3ccccc3)CC2)cc1 0.27%
C=CCN(c1ccccc1C(=O)NCC(=O)OCC)S(=O)(=O)c1ccc(C)cc1 -5.41%
CNC(=O)COC(=O)c1cc(-c2ccc(OC)cc2)nc2ccccc12 1.14%
COCCCNC(=S)NCCNc1nc2cc(C)c(C)cc2cc1C#N 11.7%
C/[N+]([O-])=C\c1ccc([N+](=O)[O-])o1 -1.29%
COc1ccc(O)c(C(=O)c2cnc3c(c2)c(-c2ccc(F)cc2)c(C#N)c(=O)n3C)c1 2.1%
CN(C)S(=O)(=O)c1ccc(NC(=O)COC(=O)Cn2[nH]c(=O)c3ccccc3c2=O)cc1 -14.6%
Cc1ccc(CN(Cc2cccnc2)C(=S)Nc2cc(Cl)ccc2C)cc1 -3.74%
Cc1ccccc1NCC(=O)N/N=C\c1ccc([N+](=O)[O-])s1 -9.83%
COc1cccc(NC(=O)C(Sc2nnnn2C)c2ccccc2)c1 (configuration not stated) -3.14%
Cc1cc(C(=O)N/N=C\C(Br)=C\c2ccccc2)c(C)o1 -12.8%
COc1ccc(NC(=O)CSc2ncnc3[nH]ncc23)cc1 5.07% [at 15.4 µM]
COc1cc(C(F)(F)F)c(C(=O)N(C)c2ccc(Cl)cc2)cn1 -7.91%
O=C(CP(=O)(c1ccccc1)c1ccccc1)N1CCOCC1 8.31%
S=C(Nc1ccc(Br)cc1Cl)NC1CCN(Cc2ccccc2)CC1 1.66%
CC(NC(=S)Nc1ccc(OC(F)F)cc1)c1ccc(F)cc1 (configuration not stated) -1.9%
CS(=O)(=O)c1ccc2nc(NC(=O)c3ccc(N4CCCC4=O)cc3)sc2c1 -7.6%
CCOCCCNC(=O)C(NC(=O)c1ccccc1O)c1ccccc1 (configuration not stated) -4.04%
O=C(C1CCN(S(=O)(=O)c2ccc(Br)s2)CC1)N1CCN(C2CCCCC2)CC1 -23.2%
Cc1cc(-c2nc(C)c(-c3nnc(SCC(=O)Nc4ccccc4)n3C)s2)no1 3.88% [at 15.4 µM]
CNc1ccc([N+](=O)[O-])cc1C(=O)O -15.9%
CSCC[C@H](NC(=O)NC1CCCC1)C(=O)O -5.49% [at 15.4 µM]
Cc1ccc(-c2cc(C(=O)NN)n[nH]2)o1 -2.87%
Cc1cccc(C)c1NC(=O)C1CCCN1C(=O)OC(C)(C)C (configuration not stated) 1.51%
Cc1ccc(/C=N/NC(=O)CSc2ccccn2)o1 0.179% [at 15.4 µM]
CCCCCCCCCCCCC(NC(C)=O)(C(=O)OCC)C(=O)OCC -6.38%
O=C(NCC1CCCO1)c1cc(-c2ccccc2)nc2ccccc12 (configuration not stated) -10.8% [at 15.4 µM]
FC(F)(F)c1cccc(-c2nc(COc3ccc(Cl)cc3Cl)no2)c1 -4.53%
COc1ccc(N2CCN(C(=O)CNS(=O)(=O)c3ccc(C)c(C)c3)CC2)cc1 -1.52%
C/C(=N\Nc1ncc(Cl)cc1Cl)c1cccs1 4.46%
Cc1onc(C(=O)NN)c1C(=O)N1CCN(C(c2ccccc2)c2ccccc2)CC1 -11.1%
CCOc1ccc2sc(NS(=O)(=O)c3ccc(N)cc3)nc2c1 -7.28%
CCn1c(SCc2ccccc2)nc2c(c1=O)SCC2 0.321%
Nc1ccccc1Sc1cc(Cl)nnc1Cl 3.88%
Cc1cccc(CSc2nc3c(c(=O)n2C)SCC3)c1 -3.07%
